Activity calls are given as the source filed them. Where a call stands in place of a potency, no number is given. Calls follow the shape of the dose curve; as a rule, active = well fitted activation curve with a large enough effect; inconclusive = small, poorly fitted or top-dose-only effect; inactive = flat fitted curve, though single readings scatter.
Experiment: Confirmation and Secondary Assay for Modulators of Hemoglobin Beta Chain Splicing at IVS2 705 locus (AID 930)
Conditions: HeLa EGFP-705 splicing reporter, GFP fluorescence, 48 h; series mostly up to 46.1 µM
From the text: NIH Chemical Genomics Center [NCGC] NIH Molecular Libraries Screening Centers Network [MLSCN] MLSCN Grant: 1 X01 MH080684-01 PI Name: Dr. Ryszard Kole NCGC Assay Overview: Modulation of Alternative Splicing as Therapy Abnormal splicing is associated with a number of diseases, including cancer and genetic diseases such as cystic fibrosis, muscular dystrophy and beta-thalassemia. Alteration of disease associated splicing patterns provides a promising target for treatment. […] Mutations in the second intron of the b-globin gene at positions 654 or 705 are clinically relevant and cause mis-splicing which results in an out of frame gene product. […] EGFP-705 HeLa Cells as screen system. HeLa cell lines were stably transfected with a construct in which the EGFP (enhanced green fluorescent protein) cDNA was interrupted by the second intron of the beta-globin gene (IVS2-705). The ISV2 intron contains mutations which cause mis-splicing of EGFP and premature termination of EGFP which results in a nonfluorescent protein product. […] Expression of the transgene was driven by the CMV promoter. We concluded that a low molecular weight compound, which restored correct splicing of intron 2 would also generate functional EGFP protein, resulting in a fluorescent signal. Thus, the HeLa cells that express the EGFP-705 construct can be used for validation of splice site specificity of compounds identified in primary screening of the ISV2 654 construct.
NCGC Assay Protocol Summary: Confirmatory Screening. Freshly thawed HeLa EGFP-705 cells were seeded in 5 ul of optimem media (Invitrogen) containing 2 % fetal calf serum (Hyclone) and 1x penicillin/streptomycin (Invitrogen) at a concentration of 500 cells per well in 1536-well plates. Cells were incubated overnight at 37C in 5% CO2. The next day, cells were treated with DMSO, 500 nM antisense ISV2 654 PNA control oligo, or library compound and allowed to grow at 37C in 5% CO2 for 2 days. The PNA oligo blocked the mutation site in the intron and allowed proper (wild type) splicing to occur, resulting in full length EGFP expression and also allowed for optimization of the assay parameters. Plates were read in the Acumen Explorer (TTP Labtech) using 488 nm laser excitation and 500-520 nm emission PMT filter in a 1 x 8 uM capture mode. Fluorescnet objects ranging in size from 5 to 250 uM were measured and the total peak GFP intensity for each well was used for data analysis. Keywords: Thalassemia, beta-thalassemia, beta-globin, EGFP, ISV2 654, ISV2 705, SSO, PNA, antisense, splicing, MLSMR, MLSCN, NIH Roadmap, qHTS, NCGC
Potency is read from the fitted curve at half-maximal effect.

Structure (SMILES) | Potency
Cc1c(Cl)cccc1Nc1ccccc1C(=O)O | inactive
Cn1cc[nH]c1=S | inactive
c1ccc(CN(CC2=NCCN2)c2ccccc2)cc1 | inactive
NS(=O)(=O)c1cc2c(cc1C(F)(F)F)NC(Cc1ccccc1)NS2(=O)=O (stereo not given) | inactive
CN(C)CCCN1c2ccccc2Sc2ccc(Cl)cc21 | inactive
COC(=O)C1=C(C)NC(C)=C(C(=O)OC)C1c1ccccc1[N+](=O)[O-] | inactive
CCN(CC)CCCC(C)Nc1c2ccc(Cl)cc2nc2ccc(OC)cc12 (stereo not given) | 7.94 µM (active)
CN(C)CC[C@@H](c1ccc(Cl)cc1)c1ccccn1 | inactive
CN1CCOC(c2ccccc2)c2ccccc2C1 (stereo not given) | inactive
Cc1cc(CC(=O)O)n(C)c1C(=O)c1ccc(Cl)cc1 | inactive
Nc1ccc(S(=O)(=O)Nc2ccc(Cl)nn2)cc1 | inactive
Cc1cc(N)c2ccccc2[n+]1CCCCCCCCCC[n+]1c(C)cc(N)c2ccccc21 | inactive
CSc1ccc2c(c1)N(CCC1CCCCN1C)c1ccccc1S2 (stereo not given) | inactive
Nc1ccc(S(=O)(=O)NC(=O)c2ccccc2)cc1 | inactive
CC1=C(CC(=O)O)c2cc(F)ccc2/C1=C\c1ccc(S(C)=O)cc1 (stereo not given) | inactive
CSc1ccc2c(c1)C(N1CCN(C)CC1)Cc1ccccc1S2 (stereo not given) | inactive
CCn1cc(C(=O)O)c(=O)c2cnc(N3CCNCC3)nc21 | inactive
CC12CCC(CC1)C(C)(C)O2 | inactive
NC(=O)NC(=O)Cc1ccccc1 | inactive
O=c1cc[nH]c(=S)[nH]1 | inactive

Structure (SMILES) | Potency
CCCCN(CCCC)CCCOC(=O)c1ccc(N)cc1 | inactive
CC(CN(C)C)CN1c2ccccc2CCc2ccccc21 (stereo not given) | inactive
O=C1NS(=O)(=O)c2ccccc21 | inactive
CC(COc1ccccc1)NC(C)C(O)c1ccc(O)cc1 (stereo not given) | inactive
CN(C)CCOC(C)(c1ccccc1)c1ccccn1 (stereo not given) | inactive
CCN(CC)C(C)CN1c2ccccc2Sc2ccccc21 (stereo not given) | inactive
Cc1ccc(C(C)C)cc2c(C)ccc1-2 | inactive
CNCC(O)c1ccc(O)c(O)c1 (stereo not given) | inactive
O=C1c2c(O)cccc2Cc2cccc(O)c21 | inactive
OCC(O)CN1CCN(c2ccccc2)CC1 (stereo not given) | inactive
CNCCC(Oc1ccc(C(F)(F)F)cc1)c1ccccc1 (stereo not given) | inactive
O=C(CCCN1CCN(c2ccccn2)CC1)c1ccc(F)cc1 | inactive
COc1ccc(Cl)cc1C(=O)NCCc1ccc(S(=O)(=O)NC(=O)NC2CCCCC2)cc1 | inactive
CCN(CC)CCOC(=O)C1(C2CCCCC2)CCCCC1 | inactive
CCN(CC)CCNC(=O)c1cc(Cl)c(N)cc1OC | inactive
CN(C)CCC=C1c2ccccc2CCc2ccccc21 | inactive
NC(=O)N/N=C/c1ccc([N+](=O)[O-])o1 | inactive
NCC(=O)CCC(=O)O | inactive
O=C(Oc1ccccc1C(=O)O)c1ccccc1O | inactive
CN(C)CCN(Cc1ccccc1)c1ccccn1 | inactive

Source: PubChem BioAssay (NCATS)
